Assay results: PubChem BioAssay (NCI)
This is part of a sample that, as a whole, favours compounds with a hit. Of some 79,000 tested, about 15% had one in any assay. A number with no mark means an inactive call. Active and inactive are the calls of the source. Rule as the data show it: active = growth inhibition above about 70%; inactive = the rest.

Test: NCI Yeast Anticancer Drug Screen. Data for the sgs1 mgt1 strain (AID 161);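 also: 0% = growth of cultures given vehicle only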
Settings: S. cerevisiae sgs1 mgt1 strain, at 50.0 µM, active compounds read high
Method in brief: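 Growth of a repair-deficient yeast mutant was monitored after compound treatment and expressed as inhibition relative to vehicle-treated cultures.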
Molecule `CC(=O)Nc1ccc(Cc2ccc(Cl)cc2)cc1` has a growth inhibition of 5.7%.
`CCC(=O)Nc1ccc(C)cc1C` showed a growth inhibition of 9.8%.
Work on `CC(C)c1ccc(OC(=N)c2ccccc2)cc1` yielded a growth inhibition of -9.45%.
Work on `CC/C(=N/NC(=O)c1ccccc1)c1ccccc1` yielded a growth inhibition of 8.7%.
Molecule `CCOC(=O)c1cc(=O)[nH]c(N)n1` has a growth inhibition of -1.55%.
Molecule `O=C1OCC(O)=C1C(c1ccc(Cl)cc1)c1cc2c(cc1O)OCO2` (stereo not given) has a growth inhibition of -28.1%.
Work on `COC(=O)c1ccccc1/C=C1\Cc2ccc3c(c2C1=O)CCCC3` yielded a growth inhibition of -18.9%.
`CC(C)CNC(=S)N/N=C/C=C/c1ccc([N+](=O)[O-])cc1` gave a growth inhibition of 23.4%.
For `CC(=O)c1ccccc1NC(=O)C(=O)C(C(=O)c1ccc2ccccc2c1)C1OC(=O)c2ccccc21` (stereo not given), the growth inhibition was 11.4%.
Molecule `C[Si](C)(C)N1CCCC1` has a growth inhibition of -16.8%.
For `O=S(=O)(CC(Br)c1ccccc1)c1ccccc1` (stereo not given), the growth inhibition was 5.05%.
In the case of `COc1cc(C)oc(=O)c1`, the growth inhibition is reported as -2.45%.
For `CCOC(C)OCCCI` (stereo not given), the growth inhibition was 3.5%.
`c1cc(CCc2ccncc2)ccn1` gave a growth inhibition of 2.5%.
With `O=C1NC(c2ccccc2)(c2ccccc2)C(=O)N1CCCCCCN1C(=O)NC(c2ccccc2)(c2ccccc2)C1=O` the growth inhibition was 4%.
In the case of `CCNC(=O)C1CC2C=CC1C2` (stereo not given), the growth inhibition is reported as 4.2%.
With `COc1ccc(/C=C2\N=C(c3ccc(N)cc3)OC2=O)cc1OC` the growth inhibition was 13.2%.
With `COc1ccc2[nH]c3c4c(cc(-c5ccccc5)c3c2c1)C(=O)N(c1ccccc1)C4=O` the growth inhibition was -16.6%.
`COc1ccc2cc3n(cc-2c1=O)CCc1cc2c(cc1-3)OCO2` gave a growth inhibition of 5.65%.
`Nc1ccc(NC(=S)Nc2ccccc2)cc1` showed a growth inhibition of -3.15%.
`CN(CCC(=O)O)S(=O)(=O)c1ccccc1` gave a growth inhibition of -10.6%.
In the case of `C1COC(C2=NCCO2)=N1`, the growth inhibition is reported as -14.1%.
In the case of `Cc1oc2ccccc2c(=O)c1Cn1cnc2ccc([N+](=O)[O-])cc21`, the growth inhibition is reported as 21.5%.
`O=C1/C(=C/c2ccc(F)cc2)CC/C1=C\c1ccc(F)cc1` gave a growth inhibition of -2.85%.
With `CC(=O)c1ccc(O)c(CN(C2CCCCC2)C2CCCCC2)c1O` the growth inhibition was -36.1%.
In the case of `O=c1c2ccccc2c2nccn2c2ccccc12`, the growth inhibition is reported as 19.1%.
With `C=CCNC(=O)N(CCCC(NC(C)=O)C(=O)NCc1ccccc1)Cc1ccccc1` (stereo not given) the growth inhibition was -8.85%.
`CCOP(C)(=O)C(Cc1c[nH]c2ccccc12)C(=O)O` (stereo not given) gave a growth inhibition of 9.9%.
For `COc1cc(O)c2c(c1)C(=O)c1cc3c(c(O)c1C2=O)C(O)C(OC)C(C)(O)C3O` (stereo not given), the growth inhibition was 72% (active).
Work on `C=CCNC(=S)NNC(=S)NCC=C` yielded a growth inhibition of 10.4%.
`CN1C(=O)C(n2[nH]c(=O)n(-c3ccccc3)c2=O)C(=O)N(C)C1=O` showed a growth inhibition of -6.55%.
`CC(=O)OCC1C(=O)OCC1C(=O)N1Cc2cc3ccccc3nc2C1` (stereo not given) gave a growth inhibition of 13.7%.
`CC1=CC(=O)/C(=C/N2C(=O)CNC2=S)C(=O)O1` gave a growth inhibition of -13.8%.
`CC/C(=N\NS(=O)(=O)c1ccc(C)cc1)c1ccc(Br)cc1` showed a growth inhibition of -1.6%.
`O=C(Oc1ccc(OC(=O)c2ccccc2)c(C2CCCCCC2)c1)c1ccccc1` gave a growth inhibition of 25.1%.
Work on `CCCCN(CCCC)CC(O)c1cc(-c2ccc(C(F)(F)F)cc2)nc(-c2ccc(C(F)(F)F)cc2)c1` (stereo not given) yielded a growth inhibition of 2.2%.
`CN(C)C(=O)c1cccc(C2CCCCC2)c1O` showed a growth inhibition of 14.6%.
`C=C(CC(=O)OCC)C(=O)OCC` gave a growth inhibition of 18.4%.
`CCCCCC/C=C\CCCCCCCCCc1cccc(OC)c1O` gave a growth inhibition of -4.3%.
For `O=C(NNC(=O)c1ccccc1Br)c1ccccc1Br`, the growth inhibition was -9.6%.
